High-throughput results from PubChem BioAssay.
Compounds with a hit are over-represented: about 4.1% of the library has one in this group of screens.
hgDAF-12 ag – activates the H. glycines DAF-12 receptor ligand-binding domain | activation, % at 6.8 µM | HEK293 GAL4-hgDAF12 UAS-luciferase reporter, agonist luminescence; normalized to butyrate control | AID 687014 | 370,000 compounds, 1.8% hits;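 active = activation above a cutoff set at the mean of all screened compounds plus 3 SD, cut at about 10% in these data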
hcDAF-12 act – activators of H. contortus DAF-12 nuclear receptor. HEK293 hcDAF-12 lit1-tk-luc reporter, luminescence; 0% DMSO, 100% Δ7-dafachronic acid. activation, % at 6.8 µM. 370,000 compounds, 1.4% hits. AID 652067;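 active = activation above the mean of all tested compounds plus 3 SD, cut at about 5.5% in these data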
ssDAF12 agonist – activators of S. stercoralis DAF-12 nuclear receptor | HEK293 ssDAF-12/GRIP1 lit1-tk-luc reporter, luminescence; % of 3 µM dafachronic acid response | activation, % at 6.8 µM | 370,000 compounds, 1% hits | AID 652126;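 active = activation above the mean over all tested compounds plus 3 SD, cut at about 0.9% in these data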
DAX1 inh-1 – DAX1 (NR0B1) inhibition, primary screen. 370,000 compounds, 1.1% hits. HEK293T StAR-luciferase reporter, SF-1/DAX-1 repression relief. AID 652010. inhibition, % at 6.8 µM;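 active = inhibition above the mean over all tested compounds plus 3 SD, cut at about 3.6% in these data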;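 note: higher inhibition means more luminescence from relief of DAX-1 repression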
DAX1 inh-2 – inhibits human nuclear receptor DAX1 | HEK293 Gal4-DAX1 luciferase reporter, luminescence | inhibition, % at 6.75 µM | 340,000 compounds, 0.99% hits | AID 504766;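 active = inhibition above the mean over all tested compounds plus 3 SD, cut at about 4.2% in these data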;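 note: inhibition shows as a rise in luminescence from relieved DAX1 repression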
Target sequence (P51843 207-470 limits assumed): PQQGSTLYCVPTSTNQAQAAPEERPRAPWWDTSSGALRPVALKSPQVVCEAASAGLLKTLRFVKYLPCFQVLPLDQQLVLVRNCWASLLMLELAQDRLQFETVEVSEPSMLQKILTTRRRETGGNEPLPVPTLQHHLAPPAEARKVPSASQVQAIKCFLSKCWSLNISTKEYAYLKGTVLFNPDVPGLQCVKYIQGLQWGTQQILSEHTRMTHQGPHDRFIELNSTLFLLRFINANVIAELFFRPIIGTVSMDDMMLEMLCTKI
Large screens that a line does not name were inactive.

COc1ccc(CNS(=O)(=O)c2ccccc2Br)c(OC)c1	none (no result: DAX1 inh-2)
CCc1n[nH]c(=S)n1/N=C/c1ccc2c(c1)OCO2	DAX1 inh-2 4.8
Cc1ccc(OCCC(=O)OCC(=O)Nc2ccc(C)c(S(=O)(=O)N3CCOCC3)c2)cc1	DAX1 inh-1 3.7
c1ccc(OCCSc2nc3ccccc3[nH]2)cc1	DAX1 inh-2 4.7
O=C(NCC(c1ccccc1)c1ccccc1)[C@H](Cc1c[nH]c2ccccc12)NC1(C(=O)NC2CCCCC2)CCC1	none (no result: DAX1 inh-1, DAX1 inh-2)
O=C(CN1CCCCCC1)Nc1ccc([N+](=O)[O-])cc1Br	none
COCCCNC(=S)NC(=O)c1ccc(C)cc1	hgDAF-12 ag 13, hcDAF-12 act 6.2
Nc1[nH]c(C(=O)c2ccccc2)c(-c2cccc3ccccc23)c1C(=O)c1cccs1	none (no result: DAX1 inh-2)
Cc1cccc(CCNC(=O)c2ccc3c(c2)ncn3C2CCCCC2)c1	none (no result: DAX1 inh-2)
COC(=O)c1cc2c(c3c4cc(F)ccc4n(S(=O)(=O)c4ccc(C)cc4)c13)C(=O)N(Cc1ccc(C(F)(F)F)cc1)C2	none (no result: DAX1 inh-2)
COc1ccc(-c2noc(CCC(=O)N3CCC(c4cc(C)ccc4C)CC3)n2)cc1	ssDAF12 agonist 3.0
Cc1ccc(S(=O)(=O)N2CCCC2C(=O)N2CCN(c3ccccc3)CC2)cc1 (stereo not given)	none (no result: DAX1 inh-2)
COc1ccc(C2N(c3ccc(C)cc3)CCN2c2ccc(C)cc2)cc1O	DAX1 inh-2 4.9
Cc1ccc(-c2nnc(SCC(=O)N3CCCC3)o2)cc1	none
COC(=O)c1ccc2nc(-c3ccc(F)cc3)c(CC3CCCCC3)n2c1	ssDAF12 agonist 1.1 (no result: DAX1 inh-2)
S=C(Nc1cccc(Br)c1)OC1CCC12CCC(c1ccccc1)CC2 (stereo not given)	none (no result: DAX1 inh-2)
Clc1cccc(Cc2c(-c3ccco3)nc3ccc(Br)cn23)c1	ssDAF12 agonist 1.9 (no result: DAX1 inh-2)
Cc1cc(C(=O)COC(=O)c2cccn2C)c(C)n1Cc1ccco1	DAX1 inh-1 4.1
CCCCCCCCN1C(=O)[C@@H](CC(=O)NCCCCc2ccccc2)C[C@@]2(C(=O)OC)C1=C[C@H](COCc1ccccc1)O[C@@H]2C	none (no result: DAX1 inh-2)
O=C(Nc1ccccc1)N(O)c1ccc(Cl)cc1	ssDAF12 agonist 1.6
O=C(COc1ccccc1)NC1=NCCS1	none
O=C(N/N=C/c1cccnc1)c1cccc(F)c1	DAX1 inh-2 4.9
COc1ccc(S[C@]2(C(=O)N3CCOCC3)CC(=O)N(S(=O)(=O)c3ccc(F)cc3)[C@@H]2c2ccc(OC)cc2)cc1	none (no result: DAX1 inh-2)
O=C(O)c1ccc(Cl)c(S(=O)(=O)NCc2ccco2)c1	none
Cc1ccc2nc(SCc3nc4ccccc4c(=O)[nH]3)[nH]c2c1	hgDAF-12 ag 11
O=C1CCCc2nc3c(cc21)C(O)Oc1c-3ccc2ccccc12 (stereo not given)	hgDAF-12 ag 12
Cc1csc(SC(C)C(=O)NCC2CCCCC2)n1 (stereo not given)	ssDAF12 agonist 1.0
CCc1ccc(CCNC(=O)OCCCN2CCC3(CCC(c4ccccc4)CC3)C2=O)cc1 (stereo not given)	none (no result: DAX1 inh-2)
CCn1c(COc2ccc(C)cc2)nnc1SCC(=O)c1ccc(-c2ccccc2)cc1	none (no result: DAX1 inh-2)
COCCCNC(=O)C[C@H]1C[C@@]2(C(=O)OC)C(=C[C@H](COCc3ccccc3)O[C@@H]2C)N(Cc2ccco2)C1=O	none (no result: DAX1 inh-2)
Cc1cccc(C2N=C(N)Nc3nc4ccccc4n32)c1 (stereo not given)	DAX1 inh-2 4.8
Cc1cc(NC(=O)c2cccs2)ncc1NC(=O)C(C)C	hgDAF-12 ag 11.1
NS(=O)(=O)c1ccc(CCNC(=O)c2ccc(Cl)c(S(=O)(=O)NCc3ccco3)c2)cc1	ssDAF12 agonist 1.3
Cc1ccc(S(=O)(=O)N2CCN(C(=O)c3cc4c(s3)CCC(C)C4)CC2)cc1 (stereo not given)	none
Cc1ccc(C(=O)Nc2ccc(N3CCCC3)cc2)cc1	hgDAF-12 ag 12
CCOC(=O)CC(=O)c1sc2c(c1N)c(=O)[nH]c(=O)n2-c1ccc(OC)cc1	DAX1 inh-2 4.3
C=CCN(C)C(C#Cc1ccccc1)Cc1ccccc1 (stereo not given)	none (no result: DAX1 inh-1, DAX1 inh-2)
Cc1ccc2sc(NNC(=O)c3cc(=O)c4ccccc4o3)nc2c1C	none
CN1CCN(c2ccc(NC(=O)c3sc4ccccc4c3Cl)cc2)CC1	hgDAF-12 ag 11
Cc1nc(CNS(=O)(=O)c2ccc3c(c2)CCCC3)cs1	hcDAF-12 act 5.9
O=C(O)CC(NNC(=O)c1ccccc1)C(=O)Nc1ccc([N+](=O)[O-])cc1 (stereo not given)	DAX1 inh-2 8.4
COC(=O)C1CN(C(=O)c2ccc(OC(F)F)cc2)c2ccccc2O1 (stereo not given)	DAX1 inh-2 4.3
CN1CCN(c2ccc(S(=O)(=O)N3CCCCC3)cc2NC(=O)Cc2c(F)cccc2Cl)CC1	none
Cn1c(=O)oc2cc(S(=O)(=O)N3CCN(c4ccccc4)CC3)ccc21	ssDAF12 agonist 2.6
Cc1cc(C)nc(NS(=O)(=O)c2ccc(NC(=O)CSc3ncn[nH]3)cc2)n1	DAX1 inh-2 5.8
COc1cc(-c2cnc3c(NC=O)cc(-c4ccc(N5CCN(C)CC5)cc4)cn23)cc(OC)c1OC	hgDAF-12 ag 10.7 (no result: DAX1 inh-2)
Cc1c(C(=O)NCC2CCCO2)oc2ccc(Br)cc12 (stereo not given)	DAX1 inh-1 3.8
COc1ccc(-n2c(SCC(=O)NNC(=S)Nc3ccc(C)cc3)nnc2-c2ccccc2)cc1	none (no result: DAX1 inh-2)
Cc1cc(N(C)C)ccc1N=Nc1ccc(N)cc1	none
CCCN1CCN(CC(=O)Nc2nc3ccccc3s2)CC1	ssDAF12 agonist 1.2
CCOC(=O)CSc1nc2ccc(N)cc2s1	none
Cc1ccccc1CNC(=O)CN1CCCc2ccccc21	none (no result: DAX1 inh-2)
O=C(Cc1ccccc1[N+](=O)[O-])NCc1ccc(Cl)cc1Cl	hgDAF-12 ag 12
O=S(=O)(c1ccc(F)cc1)N1CCN(CC2CC3C=CC2C3)CC1 (stereo not given)	hcDAF-12 act 6.5
Cc1ccc(NS(=O)(=O)c2ccccc2)c([N+](=O)[O-])c1	none
CN1OC[C@@H]2CN(Cc3ccc4c(c3)OCO4)[C@H](c3ccc(-n4ccnc4)cc3)C[C@@H]21	none (no result: DAX1 inh-2)
Cc1cc(C)c(O)c(-c2cc(C(=O)Nc3cccnc3)[nH]n2)c1	none
CCOC(=O)c1c(C)oc2ccc(O)c(CN3CCCCC3)c12	none
CC(C)Oc1c(N2CCOCC2)c(=O)c1=O	none
CSc1nc(C)cc(Oc2ccc(=O)[nH]n2)n1	DAX1 inh-2 5.8
Cc1ccccc1Cn1nnc(-c2ccc(C(=O)O)cc2)n1	none
